Drawing on PubChem BioAssay (NCI), this text covers growth for 29 compounds.

What all share (assay): NCI-60 one-dose screen, 48 h (100 = growth as untreated, 0 = no growth, -100 = all killed)
Holding throughout (conditions): 10 µM unless noted

The test system of assay [1] is SR leukemia.
The subject of assay [2] is RPMI-8226 leukemia.
For assay [3], the system named is OVCAR-8 ovarian.
For assay [4], the system named is OVCAR-4 ovarian.
The subject of assay [5] is SK-OV-3 ovarian.
Assay [6] has as its system IGROV1 ovarian.
For assay [7], the system named is OVCAR-3 ovarian.
For assay [8], the system named is HS 578T breast.
Assay [9] concerns NCI/ADR-RES ovarian.
Assay [10] concerns OVCAR-5 ovarian.

This is part of a sample that, as a whole, favours compounds with a hit. Of some 83,000 tested, about 20% had one in any assay.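 Step 1: grow cells in 96-well plates. Step 2: add test compound at a single concentration. Step 3: incubate 48 h. Step 4: record percent growth.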 A number with no mark means an inactive call. Activity calls are given as the source filed them. Rule for the calls: active = growth percent below 10; inactive = the rest.

Regarding `CC[C@H](C)[C@@H]1NC(=O)[C@H](Cc2ccc(O)cc2)N(C)C(=O)[C@H](Cc2ccccc2)NC(=O)CN(C)C(=O)[C@@H]2CCCN2C(=O)[C@@H](Cc2ccccc2)N(C)C(=O)[C@H](CC(C)C)NC1=O`, the growth in [1] is 4.5% (active); in assay [2] it was -33.3% (active); in assay [3], 5.34% (active); in [4], -4.8% (active); in [5] it was 4.76% (active); in [6], -8.42% (active). The growth in [7] is -10.7% (active); in assay [8], -12% (active); in assay [9], 70.7%.
On to `CCOC(=O)C1CC(=O)c2cc(OC)c(OC)cc2C1` (stereo not given), for which the growth in assay [1] is 89.6%; in [2], 82.3%; in assay [3] it was 103%; in assay [4] it was 96.8%; in assay [5], 106%; in assay [7], 110%. The results for the growth in [8] and in assay [9] were 112% and 98.5%, respectively.
Take `COc1ccc(-c2nc3sccn3c2/C=C/C(=O)c2cc(OC)c(OC)c(OC)c2)cc1`: the growth was 55.4% in [1]; -39.1% (active) in assay [2]; 49.9% in assay [3]; 54.7% in assay [4]; 68.5% in [5]; 53.7% in [7]. The growth was 71.1% in assay [8] and 47.5% in assay [9].
`CC(=O)c1c(-c2ccc(OC(F)(F)F)cc2)nc2ccccn12`: the growth in assay [1] is 116%; in assay [2] it was 101%; in assay [10], 83.1%; in assay [4], 100%; in assay [5] it was 97.6%; in [6], 88.8%. Further, the growth is 101% in [7], 102% in assay [8] and 95.9% in [9].
In the case of `CS(=O)(=O)c1ccc(-c2cc3c(oc2=O)-c2ccccc2OC3O)cc1` (stereo not given), the growth in assay [1] was 103%; in assay [2], 90.6%; in assay [10], 98.2%; in assay [4], 94%; in assay [5], 92.8%; in assay [6] it was 102%. Further, the growth in [7] is 88.2%; in assay [8], 88.5%; in assay [9], 105%.
With `COc1ccc(/C=C2\COc3ccc(-c4ccccc4)cc3C2=O)cc1O`, the growth in [1] was -10.8% (active); in [2] it was -21.6% (active); in [10] it was 53.7%; in [4], 80.5%; in assay [5] it was 57.6%; in assay [6] it was 7.03% (active). In addition, the growth in assay [7] is 2.7% (active); in assay [8] it was -1.69% (active); in assay [9], 22.6%.
For the compound `CCN(CC)CCCC(C)Nc1c2c(nc3ccc(OC)cc13)CCCC2` (stereo not given), the growth in assay [1] is 93.6%; in assay [2], 100%; in assay [10] it was 90.2%; in assay [4], 103%; in assay [5], 119%; in assay [6] it was 98.1%. Further, the growth was 102% in assay [7], 93.5% in assay [8] and 96.8% in assay [9].
In the case of `COc1ccc(C(=O)/C=C/c2c(OC)cc(OC)cc2OC)c(OC)c1`, the growth in assay [1] was 23.1%; in [2] it was 13%; in assay [3], 25.9%; in assay [4] it was 79.1%; in assay [5], 10.9%; in assay [7], -33.3% (active). For the same compound, the values for the growth in assay [8] and in [9] were 54.1% and -21.9% (active), respectively.
Turning to `CC(C)(C#N)N1CCN(c2ccccc2Cl)CC1`, the growth was 101% in assay [1]; 105% in [2]; 93.9% in assay [3]; 119% in [4]; 103% in [5]; 106% in assay [6]. The growth in [7] was 101%; in assay [8], 96.4%; in [9] it was 98.8%.
With `NC(=O)C1(N2CCCCC2)CCN(CCCC(=O)c2ccc(F)cc2)CC1`, the growth in assay [1] was 11.4%; in assay [2] it was 29.5%; in [10] it was 72.7%; in [4], 59.8%; in assay [5] it was 30.8%; in assay [6] it was 62.6%. Also, the growth in [7] was -14.7% (active); in assay [8], -2.41% (active); in assay [9], 100%.
In the case of `COc1cc(/C=C2\C(=O)N(Cc3ccc(Cl)cc3)c3ccccc32)cc(OC)c1OC`, the growth in [1] is -5.2% (active); in [2], -31.7% (active); in [10], 65.9%; in [4] it was 47.7%; in assay [5], 79.3%; in assay [6], 9.22% (active). Moreover, the figures for the growth in assay [7], in assay [8] and in assay [9] were -49.6% (active), -14.3% (active) and 21.4%, respectively.
For `O=C1CCCCCCCCC(O)C(O)CCCC(c2cccs2)O1` (stereo not given), the growth in [1] is -12.3% (active); in [2], 87.1%; in [3], 99%; in assay [4], 78.8%; in [5], 82.1%; in assay [6], 97.8%. In addition, the growth in assay [7] was 102%; in [8], 103%; in assay [9], 91.1%.
As to `COc1cc(-c2cc(=O)oc3cc(O)ccc23)cc(OC)c1OC`, the growth in assay [1] was 97.6%; in assay [2], 41.8%; in assay [10], 103%; in assay [4], 73%; in assay [5], 135%; in [6], 94%. For the same compound, the growth was 88.4% in [7], 88.5% in assay [8] and 88.3% in [9].
In the case of `CCNC(=O)c1[nH]cc(-c2ccc(OC)cc2)c1-c1cc(OC)cc(OC)c1`, the growth in assay [1] is 92.6%; in [2], 87.7%; in assay [3], 93.4%; in [4] it was 81.4%; in [5] it was 145%; in assay [6] it was 80.3%. Besides, the values for the growth in assay [7], in [8] and in assay [9] were 83.5%, 87.1% and 86.9%, respectively.
Regarding `O=C(Nc1ccc2ncnc(Nc3ccc(Oc4cccc(F)c4)c(Cl)c3)c2c1)c1ccc(CNCCO)cc1`, the growth was 5.98% (active) in assay [1]; 6.61% (active) in assay [2]; 78.1% in assay [10]; 7.6% (active) in assay [4]; 29.5% in [5]; 9.12% (active) in [6]. The growth in assay [7] was 45.7%; in [8] it was 51.3%; in assay [9], 76.9%.
With `O=C(N=Nc1c(O)[nH]c2ccc(F)cc12)c1cc2ccccc2[nH]1`, the growth in assay [1] was 95.1%; in [2], 92%; in assay [10], 103%; in assay [4] it was 99.9%; in assay [5] it was 110%; in [6], 79.3%. For the same compound, the values for the growth in assay [7], in [8] and in [9] were 101%, 101% and 100%, respectively.
`O=S(=O)(NCCCNc1nccc(-c2c(-c3cccc(O)c3)nc3occn23)n1)c1ccc(Br)cc1`: the growth in assay [1] is 89.8%; in [2], 86.4%; in assay [10], 137%; in assay [4] it was 118%; in [5] it was 94%; in assay [6] it was 79.2%. Also, the growth is 102% in [7], 91.6% in assay [8] and 107% in assay [9].
Consider `C[C@]12CCc3nc(Nc4cccc(O)c4)sc3C1=CC[C@@H]1[C@@H]2CC[C@]2(C)/C(=N\NC(N)=S)CC[C@@H]12`, for which the growth was 8.77% (active) in assay [1]; -22.2% (active) in assay [2]; 58.8% in assay [10]; 39% in assay [4]; 29.9% in assay [5]; -35.5% (active) in assay [6]. In addition, the growth is -54% (active) in [7], -0.0546% (active) in assay [8] and 47.8% in assay [9].
As to `N#Cc1c(Nc2ccccc2)nn2cc(-c3nc4ccccc4s3)c(N)nc12`, the growth in assay [1] was 74.3%; in assay [2], 91.9%; in [10] it was 88.5%; in [4], -13.7% (active); in assay [5], 90.2%; in assay [6], 65.5%. The growth in [7] was 97%; in assay [8] it was 64.3%; in assay [9], 50.6%.
For the compound `CCc1c(Nc2ccc(C)cc2)[nH]c(N)nc1=S`, the growth is 94.4% in assay [1]; 115% in [2]; 98.9% in assay [10]; 107% in assay [4]; 111% in assay [5]; 104% in assay [6]. Besides, the results for the growth in assay [7], in assay [8] and in [9] were 119%, 94.8% and 105%, respectively.
Take `O=c1[nH]nc(-c2ccc(Br)cc2)cc1Cc1ccc(O)cc1`: the growth in assay [1] was -29.1% (active); in assay [3], 92.7%; in assay [10] it was 106%; in assay [4] it was 97.6%; in assay [5], 92.9%; in [6] it was 82.4%. For the same compound, the growth in assay [7] is 92.4%; in [8] it was 64.1%; in [9], 71%.
Turning to `COc1cc(C2CC(c3cccc(Nc4ccncc4)c3)=NN2c2ccc(Cl)cc2)cc(OC)c1OC` (stereo not given), the growth in assay [1] was 2.48% (active); in [2] it was -18.7% (active); in assay [10], 72.1%; in [4] it was 6.52% (active); in assay [6], 4.16% (active); in [7], -25.3% (active). Also, the growth in assay [8] was 27.8%; in assay [9] it was 42.7%.
In the case of `O=C(CSc1nc2sc3c(c2c(=O)n1Cc1ccccc1)CCCC3)N1CCN(c2ccccc2)CC1`, the growth is 101% in [1]; 94.1% in [2]; 102% in [10]; 96.1% in assay [4]; 92.1% in assay [5]; 106% in assay [7]. Moreover, the figures for the growth in [8] and in [9] were 101% and 94.8%, respectively.
Consider `Clc1cc(Cl)cc(N2N=C(c3cccc(Nc4ccncc4)c3)CC2c2ccc3c(c2)OCO3)c1` (stereo not given), for which the growth in assay [1] is 2.87% (active); in [2] it was 11.3%; in assay [4] it was 14.9%; in [5] it was 74.1%; in assay [6], 2.89% (active); in assay [7] it was 52.3%. In addition, the growth in [8] is 50.6%; in assay [9] it was 66.9%.
Turning to `O=C(CN1CCOCC1)Nc1ccc2ncnc(Nc3ccc(Oc4cccc(F)c4)c(Cl)c3)c2c1`, the growth in [1] is 84.1%; in assay [3], 68.6%; in [10], 68.7%; in [4], 73.4%; in assay [5], 13.9%; in [6] it was 19.9%. Besides, the growth in [7] is 55.6%; in assay [8] it was 86.6%; in [9], 60%.
`NC(=O)c1cccc(-c2ccccc2N2CCCCC2)c1`: the growth in [1] is 66.4%; in assay [3] it was 99.7%; in [10], 95.1%; in [4] it was 89.9%; in assay [5] it was 94.9%; in [6], 92.4%. Besides, the growth in [7] is 106%; in assay [8], 101%; in assay [9] it was 102%.
For `c1ccc(-c2nnc(Nc3ccc4c(c3)OCCO4)o2)c(NCc2ccncc2)c1`, the growth was 10.9% in assay [1]; 20.2% in assay [3]; 32.2% in assay [10]; 35.5% in [4]; -2.96% (active) in [5]; 28.5% in assay [6]. Besides, the growth in [7] was -36.9% (active); in assay [8], 64.4%; in [9] it was 4.75% (active).
As for `CCCCCCOc1ccc(/C=N/Nc2cc(C)nc3ccc(Br)cc23)cc1`, the growth in assay [1] was -32.2% (active); in [3] it was -36.1% (active); in [10], -92.7% (active); in [4], -88.5% (active); in assay [5] it was 101%; in assay [6], -85.3% (active). Besides, the growth in assay [7] is -91.6% (active); in [8], -40.4% (active); in assay [9] it was -67.1% (active).
With `COc1ccc(-c2c(-c3ccccc3)noc2N)cc1OC`, the growth in assay [1] is 76.6%; in assay [3], 100%; in assay [10], 117%; in assay [4], 113%; in assay [5], 107%; in assay [6] it was 113%. The growth in assay [7] is 117%; in [8], 148%; in assay [9] it was 104%.
